Hits are enriched below; roughly 2.6% of the tested compounds scored in any of these assays.
PHOSPHO1 block: blocks human PHOSPHO1 phosphatase activity. hit rate 1.1% among 290,000. AID 1565. Q8TCT1. inhibition, % at 13.3 µM. recombinant PHOSPHO1, absorbance phosphatase assay; in the data active = inhibition above about 60%
PABP polyA inh: PABP-poly(A) binding inhibition; P11940; PABP-poly(A) RNA binding, fluorescence polarization; calls only at 35 µM; hit rate 1% among 290,000; AID 2014;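 note: calls also rest on retests at 20 µM and on dose response follow-up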
eIF4H inh: inhibitors of RNA binding by human eIF4H; Q15056; eIF4H fluorescence polarization binding assay; hit rate 0.94% among 290,000; inhibition, % at 35 µM;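 note: calls also rest on retests at 20 µM and on dose response follow-up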
MLLE-PAM2 inh: inhibitors of microRNA-mediated deadenylation, human PABP1 MLLE binding. inhibition, % at 20 µM. GST-MLLE / FITC-PAM2 fluorescence polarization. AID 588489. hit rate 0.36% among 360,000. P11940; in the data active = inhibition above about 35%, passing the limit was not always enough;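 note: plate controls were DMSO wells with GST-MLLE for no effect and wells lacking GST-MLLE protein for full effect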
APOBEC3A inh: blocks human APOBEC3A ssDNA deamination; P31941; recombinant A3A, FAM/TAMRA ssDNA deamination fluorescence; inhibition, % at 20 µM; hit rate 0.41% among 330,000;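 active = at least 40% inhibition at 20 µM here, with at most 30% in a related deaminase screen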;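 note: plate controls were A3A with DMSO for no effect and wells lacking A3A enzyme for full effect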
Target sequence (P31941 whole entry, looked up): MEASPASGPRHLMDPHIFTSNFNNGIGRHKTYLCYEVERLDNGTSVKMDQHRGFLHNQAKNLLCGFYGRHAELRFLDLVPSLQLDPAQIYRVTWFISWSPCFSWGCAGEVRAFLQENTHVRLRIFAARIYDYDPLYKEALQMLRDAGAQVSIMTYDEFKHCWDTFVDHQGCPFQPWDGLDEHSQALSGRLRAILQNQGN
APOBEC3G inh: inhibitors of human APOBEC3G DNA deaminase. AID 493012. hit rate 0.28% among 330,000. Q9HC16. inhibition, % at 20 µM. recombinant A3G, ssDNA deamination FAM/TAMRA fluorescence;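 active = inhibition of at least 40% at 20 µM, with no more than 30% in the related APOBEC3A deaminase screen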;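 note: plate controls were DMSO wells with A3G for no effect and wells lacking A3G enzyme for full effect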
Target sequence (Q9HC16 whole entry, looked up): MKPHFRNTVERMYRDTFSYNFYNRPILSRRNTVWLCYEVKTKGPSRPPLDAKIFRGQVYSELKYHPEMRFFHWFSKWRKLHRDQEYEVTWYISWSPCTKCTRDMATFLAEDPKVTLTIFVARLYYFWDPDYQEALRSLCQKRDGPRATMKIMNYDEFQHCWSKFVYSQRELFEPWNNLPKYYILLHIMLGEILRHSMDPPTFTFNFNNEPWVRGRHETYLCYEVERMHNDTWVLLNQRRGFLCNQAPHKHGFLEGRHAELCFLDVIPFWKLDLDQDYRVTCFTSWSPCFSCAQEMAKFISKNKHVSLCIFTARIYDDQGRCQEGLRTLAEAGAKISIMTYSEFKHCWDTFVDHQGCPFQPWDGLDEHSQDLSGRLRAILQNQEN
An asterisk follows results filed as active; i = inactive; ? = inconclusive; . = not tested or not shown; + = active, no number. Unless noted, the rule behind the calls is not given here.

SMILES | PHOSPHO1 block | PABP polyA inh | eIF4H inh | MLLE-PAM2 inh | APOBEC3A inh | APOBEC3G inh
CC(C)NC(=O)c1sc2nc(-c3cccs3)cc(-c3cccs3)c2c1N | 3 | i | 1 | . | -5 | -4
Cn1cccc1/C=C1\SC(=S)N(NC(=O)c2ccccc2O)C1=O | -8 | + | 82* | -136 | 3 | -2
COc1cccc(CNC(=O)CN2c3cccc4cccc(c34)S2(=O)=O)c1 | . | . | . | -7 | 2 | 1
Cn1ccc2c(/C=C/c3ccc(F)cc3)cc3c(c21)C1CCC3O1 (stereo not given) | . | . | . | -10 | . | .
CCOc1[nH]c(/N=C/c2ccco2)c(C#N)c1C#N | 10 | + | 100* | 19 | 0 | -8
CCOc1ccc(CCNC(=O)c2cc([N+](=O)[O-])ccc2N2CCOCC2)cc1OCC | 63* | i | -7 | 2 | 4 | 4
O=C(CNC(=O)/C=C/c1ccco1)N=Nc1c(O)[nH]c2ccccc12 | 13 | + | 88* | 9 | 36 | 58
COc1ccc(OCc2cc(C(=O)N(C)C3CCOCC3)no2)c2ccccc12 | 62* | i | -8 | 6 | -5 | -7
CCc1ccccc1-n1c(-c2ccncc2)n[nH]c1=S | 90* | i | -2 | 4 | -2 | 25
Cc1nc(C(C)NC(=O)c2ccc(OC3CCN(Cc4ccccn4)CC3)cc2)c(C)s1 (stereo not given) | 81* | . | . | 5 | -3 | -2
COc1cccc(-c2ccc(-c3noc(-c4ccccc4F)n3)c(OC)n2)c1 | 0 | i | -6 | -4 | 2 | -4
CCC(=O)Nc1ccc2nc3c(=O)[nH]c(=S)[nH]c3nc2c1 | 23 | + | 112* | 38 | 20 | 28
Cc1cc(C(=O)CSc2nnc(Nc3ccccc3)s2)c(C)n1CC1CCCO1 (stereo not given) | 90* | i | -6 | -33 | 5 | 3
O=C(CNC(=O)c1ccc(Br)cc1)OCc1cc([N+](=O)[O-])cc2c1OCOC2 | 68* | i | -1 | 9 | -2 | -5
CCC(=O)Nc1ccc(SC#N)cc1C | 35 | i | -6 | 59* | -2 | -7
O=C1c2ccccc2C(=O)N1Cc1ccc2c(c1)OCO2 | -10 | i | -7 | -5 | 1 | -3
CCCc1c(C(=O)N/N=C/c2cccc3ccccc23)nnn1-c1nonc1N | 62* | i | -6 | 2 | -1 | 5
Cc1cccc(/C(N)=N/OC(=O)c2ccc3c(c2)OCO3)c1 | -9 | + | 2.0* | 5 | 2 | -4
Cc1cc(NC(=O)CSc2nnc(-c3cccnc3)n2N)no1 | 74* | i | 0 | -19 | 1 | -2
CCCS(=O)(=O)NC(=O)C1(C)CCN(C(=O)c2cc(C)nn2C(C)(C)C)C1 (stereo not given) | . | . | . | 6 | . | .
COc1cc(CC2COC(c3ccc(O)c(OC)c3)C2COC(C)=O)ccc1O (stereo not given) | 31 | + | 90* | 1 | 35 | 33
Clc1ccc(-c2nc3ccc(Cl)cn3c2Cc2ccsc2)cc1 | . | . | . | -3 | . | .
CC(C)CNC(=S)NNC(=O)c1csc2ccccc12 | 88* | i | 13 | 3 | 2 | 0
O=S(=O)(c1ccc(Cl)cc1)N1CCN(CCc2ccncc2)CC1 | 19 | i | 4 | -13 | 0 | -6
CCOC(=O)CSC1=N/C(=C\c2cccnc2)C(=O)N1c1ccc(OC)cc1 | 6 | i | 0 | 16 | 0 | -5
SMILES | PHOSPHO1 block | PABP polyA inh | eIF4H inh | MLLE-PAM2 inh | APOBEC3A inh | APOBEC3G inh
COc1ccc(C(c2nnnn2C(C)(C)C)N2CCN(c3nc4ccccc4s3)CC2)cc1 (stereo not given) | 24 | i | -1 | 1 | . | .
O=C(O)c1ccc(/C=N/N2CCN(Cc3ccc(Cl)cc3)CC2)cc1 | -15 | i | -2 | 14 | -6 | -9
C=CCC1(CC=C)CCCN1C(=O)c1cc(COc2cccc(C(F)(F)F)c2)on1 | 61* | i | -2 | -10 | -2 | -1
CCOc1ccc(CCNC(=O)CS(=O)(=O)Cc2nc(-c3ccc(OC)cc3)oc2C)cc1 | 64* | i | 2 | -4 | 7 | 6
COc1ccc2c(c1OC)C(=O)OC2C1c2c(cc3c(c2OC)OCO3)CCN1C (stereo not given) | 6 | i | -8 | 2 | 3 | 7
O=C(O)CC1c2ccccc2CCN1S(=O)(=O)c1ccc(F)cc1 (stereo not given) | -19 | i | 3 | 1 | 0 | -4
Cc1ccc(NC2OC(CO)C(O)C2O)cc1[N+](=O)[O-] (stereo not given) | 3 | i | -1 | 10 | -2 | -6
O=C(O)Cc1c[nH]c2ccccc12 | . | . | . | 1 | -5 | -9
O=C(c1cc(COc2ccc3ncccc3c2)on1)N1CCC(O)CC1 | 62* | i | 3 | -5 | -5 | -6
COc1cc(/C=C/C(=O)c2c(O)cc(C)oc2=O)cc(OC)c1O | 80* | i | 44 | -18 | -7 | -7
CSc1nc(SCCO)c2sc3nc(-c4ccco4)c4c(c3c2n1)CC(C)(C)OC4 | 76* | + | 44 | -13 | . | .
O=C(NC(=S)Nc1ccc(NC(=O)c2ccccc2)cc1)c1ccc(F)cc1 | 33 | i | -4 | 33 | -7 | -8
CC1(C(=O)NCCc2ccccc2)Cc2c(-c3ccc(C(N)=O)cc3)ccnc2O1 (stereo not given) | . | . | . | 4 | . | .
S=c1[nH]c2ccccc2n2c(=S)[nH]nc12 | -4 | i | 3 | 41* | -1 | 33
COc1ccccc1CNC(=O)c1cccnc1 | 24 | i | 4 | 0 | -4 | -7
CCOC(=O)C1CCN(C(=O)COC(=O)c2cccc(NS(=O)(=O)c3ccccc3)c2)CC1 | . | . | . | -13 | . | .
FC(F)(F)c1ccc(Cl)c(-n2c(-c3cc(-c4ccco4)[nH]n3)n[nH]c2=S)c1 | -25 | + | ? | -54 | 3 | 7
Cn1ccnc1SCC(=O)NC1CC1 | 30 | i | -1 | 2 | -4 | -7
Cc1cc(Br)cc2c1N(C)C(=O)C2(c1ccc(O)cc1)c1ccc(O)cc1 | . | . | . | 0 | -5 | -11
O=Cc1ccc(OC(=O)c2cc(Cl)nc3ccccc23)cc1 | -18 | i | -4 | 36* | 5 | -1
Cc1cccc(/C=N/n2c(-c3ccco3)n[nH]c2=S)c1 | 40 | i | 5 | -52 | -5 | 35
CN(NC(=O)NN(C)C(=O)c1ccccc1)C(=O)c1ccccc1 | . | . | . | -3 | . | .
CCOC(=O)CC(=O)CSc1ccc2nnc(-c3ccc(F)cc3)n2n1 | 81* | i | 36 | 14 | -2 | -8
O=C(Cc1nnc(NC(=O)c2ccccc2)s1)N/N=C\c1ccc(O)c(O)c1 | 24 | i | 59* | -10 | -2 | -2

Bioassay records (PubChem)
